Data on ten compounds can be found in the supplement of paper PMC10981050.

Experiment in all cases: cell viability relative to vehicle control; higher = less cytotoxic
Conditions in all cases: 10 µM

One assay relates to K562. The method in brief:
(§1)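 Screening covered the Selleck bioactive, kinase and epigenetic probe libraries, less identity-inconsistent compounds, on CRISPR-edited mutant clones and isogenic wild-type clones of four leukaemia lines. Cells, at 2000 per well in 50 µL medium, received a single 10 µM acoustically dispensed dose. After 48 h the supernatant was removed and CellTiter-Glo luminescence was read. Viability was analysed in Genedata Screener as percent of the on-plate vehicle control.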

The next assay concerns MARIMO. Summed up: as §1
Another assay concerns MOLM14. Summed up:
as §1

In the next assay the test system is OCI-AML2. Summed up: as §1

Several values for one entry are separate records, joined by “and”; a condition that tells them apart may be missing. Identical values can stand only once.

On to `Cc1c(C(=O)N2CCOc3ccc(-c4ccc(N)nc4)cc3C2)ccc(S(C)(=O)=O)c1F`, for which the cell viability (commonly a read-out of living cells in per cent, often relative to untreated cells) in the assay on K562 (SRSF2 genotype: SRSF2 P95H/wt) is 84.6% and 89.8%; with K562 (SRSF2 genotype: SRSF2 wt/wt), 84.4%; in the assay with MARIMO (SRSF2 genotype: SRSF2 P95H/wt), 81.4%; in the assay with MARIMO (SRSF2 genotype: SRSF2 wt/wt) it was 76.9%; in the assay with MOLM14 (SRSF2 genotype: SRSF2 P95H/wt), 71.2%; with MOLM14 (SRSF2 genotype: SRSF2 wt/wt), 63.6%. The cell viability with OCI-AML2 (SRSF2 genotype: P95H/wt) turned out to be 70%; in the assay with OCI-AML2 (SRSF2 genotype: wt/wt), 67.8%.
On to `C[C@H]1C[C@H]2[C@@H]3C[C@H](F)C4=CC(=O)C=C[C@]4(C)[C@@]3(F)[C@@H](O)C[C@]2(C)[C@@]1(O)C(=O)CO` [Diflorasone], for which the cell viability with K562 (SRSF2 genotype: SRSF2 P95H/wt) is 101% and 99.2%; in the assay with K562 (SRSF2 genotype: SRSF2 wt/wt), 105%; with MARIMO (SRSF2 genotype: SRSF2 P95H/wt), 109%; in the assay with MARIMO (SRSF2 genotype: SRSF2 wt/wt), 113%; in the assay with MOLM14 (SRSF2 genotype: SRSF2 P95H/wt), 92.1%; in the assay with MOLM14 (SRSF2 genotype: SRSF2 wt/wt), 98.9%. Also, the cell viability in the assay with OCI-AML2 (SRSF2 genotype: P95H/wt) worked out at 92.7%; with OCI-AML2 (SRSF2 genotype: wt/wt), 120%.
Turning to `O=C1c2ccccc2-c2n[nH]c3cccc1c23`, the cell viability was 95% and 105% with K562 (SRSF2 genotype: SRSF2 P95H/wt); 95.8% with K562 (SRSF2 genotype: SRSF2 wt/wt); 72.3% in the assay on MARIMO (SRSF2 genotype: SRSF2 P95H/wt); 72% in the assay with MARIMO (SRSF2 genotype: SRSF2 wt/wt); 45% with MOLM14 (SRSF2 genotype: SRSF2 P95H/wt); 33.1% in the assay on MOLM14 (SRSF2 genotype: SRSF2 wt/wt). In addition, the figures for the cell viability with OCI-AML2 (SRSF2 genotype: P95H/wt) and with OCI-AML2 (SRSF2 genotype: wt/wt) were 53.1% and 48.7%, respectively.
As to `Nc1ccc(C(=O)O)c(O)c1` [Sodium 4-Aminosalicylate], the cell viability with K562 (SRSF2 genotype: SRSF2 P95H/wt) is 89.6% and 88.1%; in the assay on K562 (SRSF2 genotype: SRSF2 wt/wt), 81.3%; with MARIMO (SRSF2 genotype: SRSF2 P95H/wt), 85.7%; in the assay with MARIMO (SRSF2 genotype: SRSF2 wt/wt) it was 92.5%; in the assay with MOLM14 (SRSF2 genotype: SRSF2 P95H/wt), 88.7%; with MOLM14 (SRSF2 genotype: SRSF2 wt/wt), 88.1%. Further, the cell viability was determined as 86.3% in the assay with OCI-AML2 (SRSF2 genotype: P95H/wt) and 97.5% in the assay with OCI-AML2 (SRSF2 genotype: wt/wt).
With `Cc1nc(NC(=O)N2CCC[C@H]2C(N)=O)sc1-c1csc(C(C)(C)C)n1`, the cell viability in the assay with K562 (SRSF2 genotype: SRSF2 P95H/wt) is 98.3% and 99.5%; with K562 (SRSF2 genotype: SRSF2 wt/wt), 89.9%; in the assay with MARIMO (SRSF2 genotype: SRSF2 P95H/wt) it was 64.9%; in the assay on MARIMO (SRSF2 genotype: SRSF2 wt/wt), 63.3%; in the assay with MOLM14 (SRSF2 genotype: SRSF2 P95H/wt), 72%; with MOLM14 (SRSF2 genotype: SRSF2 wt/wt) it was 86.6%. In addition, the cell viability with OCI-AML2 (SRSF2 genotype: P95H/wt) came out at 61.8%; in the assay on OCI-AML2 (SRSF2 genotype: wt/wt) it was 61.9%.
With `N#C/C(=C1/SC[C@@H](c2ccc(Cl)cc2Cl)S1)n1ccnc1` [Luliconazole], the cell viability in the assay with K562 (SRSF2 genotype: SRSF2 P95H/wt) was 85.6% and 83.3%; in the assay on K562 (SRSF2 genotype: SRSF2 wt/wt), 82.6%; with MARIMO (SRSF2 genotype: SRSF2 P95H/wt), 78.9%; in the assay with MARIMO (SRSF2 genotype: SRSF2 wt/wt), 100%; in the assay on MOLM14 (SRSF2 genotype: SRSF2 P95H/wt), 88.7%; in the assay on MOLM14 (SRSF2 genotype: SRSF2 wt/wt), 89.5%. For the same compound, the cell viability in the assay with OCI-AML2 (SRSF2 genotype: P95H/wt) was 62.5%; with OCI-AML2 (SRSF2 genotype: wt/wt), 83.5%.
For `CCCNC(C)C(=O)Nc1ccccc1C` (stereo not given) [Prilocaine], the cell viability is 87.8% and 85.9% in the assay with K562 (SRSF2 genotype: SRSF2 P95H/wt); 86.8% in the assay with K562 (SRSF2 genotype: SRSF2 wt/wt); 79.4% in the assay with MARIMO (SRSF2 genotype: SRSF2 P95H/wt); 90.5% in the assay on MARIMO (SRSF2 genotype: SRSF2 wt/wt); 93.3% in the assay with MOLM14 (SRSF2 genotype: SRSF2 P95H/wt); 85.6% in the assay on MOLM14 (SRSF2 genotype: SRSF2 wt/wt). The cell viability with OCI-AML2 (SRSF2 genotype: P95H/wt) is 89.1%; in the assay on OCI-AML2 (SRSF2 genotype: wt/wt) it was 90.7%.
Turning to `Cc1nc(-c2cn3c(n2)-c2ccc(-c4cnn(C(C)(C)C(N)=O)c4)cc2OCC3)n(C(C)C)n1`, the cell viability with K562 (SRSF2 genotype: SRSF2 P95H/wt) is 74.5% and 79.4%; in the assay on K562 (SRSF2 genotype: SRSF2 wt/wt) it was 72.8%; in the assay on MARIMO (SRSF2 genotype: SRSF2 P95H/wt), 45.2%; with MARIMO (SRSF2 genotype: SRSF2 wt/wt), 42%; in the assay with MOLM14 (SRSF2 genotype: SRSF2 P95H/wt) it was 32.3%; in the assay with MOLM14 (SRSF2 genotype: SRSF2 wt/wt) it was 40.1%. For the same compound, the figures for the cell viability in the assay on OCI-AML2 (SRSF2 genotype: P95H/wt) and in the assay with OCI-AML2 (SRSF2 genotype: wt/wt) were 8.91% and 22.8%, respectively.
As to `CC(C)=C[C@H]1C[C@](C)(O)[C@@H]2[C@H]3CC[C@@H]4[C@@]5(C)CC[C@H](O[C@@H]6OC[C@H](O)[C@H](O[C@@H]7O[C@H](CO)[C@@H](O)[C@H](O)[C@H]7O[C@@H]7OC[C@@H](O)[C@H](O)[C@H]7O)[C@H]6O[C@@H]6O[C@@H](C)[C@H](O)[C@@H](O)[C@H]6O)C(C)(C)[C@@H]5CC[C@@]4(C)[C@@]34CO[C@@]2(C4)O1` [Jujuboside B], the cell viability with K562 (SRSF2 genotype: SRSF2 P95H/wt) is 117% and 106%; in the assay with K562 (SRSF2 genotype: SRSF2 wt/wt), 102%; with MARIMO (SRSF2 genotype: SRSF2 P95H/wt), 108%; in the assay on MARIMO (SRSF2 genotype: SRSF2 wt/wt), 113%; with MOLM14 (SRSF2 genotype: SRSF2 P95H/wt), 107%; in the assay on MOLM14 (SRSF2 genotype: SRSF2 wt/wt) it was 106%. Also, the results for the cell viability with OCI-AML2 (SRSF2 genotype: P95H/wt) and with OCI-AML2 (SRSF2 genotype: wt/wt) were 97.2% and 108%, respectively.
With `CCCCCCCCC[C@H](O)CC(=O)CCc1ccc(O)c(OC)c1` [10-Gingerol], the cell viability in the assay on K562 (SRSF2 genotype: SRSF2 P95H/wt) was 92.4% and 91.5%; in the assay with K562 (SRSF2 genotype: SRSF2 wt/wt), 98.5%; in the assay with MARIMO (SRSF2 genotype: SRSF2 P95H/wt), 91.1%; in the assay on MARIMO (SRSF2 genotype: SRSF2 wt/wt), 92.4%; in the assay on MOLM14 (SRSF2 genotype: SRSF2 P95H/wt), 90%; in the assay on MOLM14 (SRSF2 genotype: SRSF2 wt/wt), 94%. The cell viability was 82.5% with OCI-AML2 (SRSF2 genotype: P95H/wt) and 82.4% in the assay with OCI-AML2 (SRSF2 genotype: wt/wt).
